Data taken from PubChem BioAssay AID1159580 (chemical genetic matrix, 2015).
Out of some 5,500 compounds screened, about 2,000 (36%) were called active. Inconclusive results (about 18%) are left out. Rule as the data show it: active = normalized growth mostly below about 0.91 (no sharp cut-off); inconclusive = no clear call, values can overlap the other calls; inactive = mostly above about 0.92. The list shows a part of the results.

Assay: chemical genetic growth profiling, strain panel (AID 1159580);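 also: tested at 20 µM; growth read once vehicle control cultures reached saturation at 30 °C; 1 = growth at the plate median or of vehicle wells; lower values mean less growth of the strain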
Conditions: S. cerevisiae deletion strains, growth OD
[1] = locus YHR030C, strain SLT2, active compounds read low
[2] = locus YHR079C, strain IRE1, active compounds read low
[3] = locus YJL095W, strain BCK1, active compounds read low
[4] = locus YJR066W, strain TOR1, active compounds read low
[5] = locus YLR113W, strain HOG1, active compounds read low
[6] = locus YNL183C, strain NPR1, active compounds read low
[7] = locus YOR231W, strain MKK1, active compounds read low
[8] = locus YPL256C, strain CLN2, active compounds read low

Measured: normalized growth

CC1(O)CC2C(CC1O)C2(C)C (stereo unspecified)
inactive: locus YAL021C, strain ccr4, active compounds read low 0.988 | locus YAL026C, strain drs2, active compounds read low 1 | locus YAL030W, strain snc1, active compounds read low 0.99 | locus YBL061C, strain skt5, active compounds read low 0.988 | locus YBR009C, strain hhf1, active compounds read low 1.04 | locus YBR023C, strain chs3, active compounds read low 0.999 | locus YBR171W, strain sec66, active compounds read low 0.998 | locus YBR231C, strain swc5, active compounds read low 0.993 | locus YBR279W, strain paf1, active compounds read low 0.995 | locus YCL011C, strain gbp2, active compounds read low 1 | locus YCL016C, strain dcc1, active compounds read low 1.01 | locus YCL069W, strain vba3, active compounds read low 1 | locus YCR088W, strain abp1, active compounds read low 0.997 | locus YDL005C, strain med2, active compounds read low 0.995 | locus YDL040C, strain nat1, active compounds read low 0.999 | locus YDR001C, strain nth1, active compounds read low 1.01 | locus YDR069C, strain doa4, active compounds read low 1.02 | locus YDR137W, strain rgp1, active compounds read low 1 | locus YDR159W, strain sac3, active compounds read low 1 | locus YDR195W, strain ref2 0.988 | locus YDR297W, strain sur2, active compounds read low 1.01 | locus YDR334W, strain swr1, active compounds read low 1 | locus YDR335W, strain msn5, active compounds read low 1 | locus YDR392W, strain spt3, active compounds read low 1 | locus YEL003W, strain gim4, active compounds read low 1.01 | locus YEL037C, strain rad23, active compounds read low 1 | locus YEL061C, strain CIN8 (second series), active compounds read low 0.999 | locus YER015W, strain faa2, active compounds read low 0.995 | locus YER016W, strain bim1, active compounds read low 0.998 | locus YER111C, strain swi4, active compounds read low 0.989 | locus YER155C, strain BEM2 (second series), active compounds read low 1 | locus YFR010W, strain ubp6, active compounds read low 0.997 | locus YGL167C, strain pmr1, active compounds read low 1.01 | locus YGL173C, strain kem1, active compounds read low 0.999 | locus YGL227W, strain vid30, active compounds read low 0.99 | locus YGL240W, strain doc1, active compounds read low 1.01 | locus YGL253W, strain hxk2, active compounds read low 1 | locus YHR013C, strain ard1, active compounds read low 1 | locus YHR027C, strain rpn1, active compounds read low 0.995 | [1] 1.04 | [2] 1.03 | locus YHR142W, strain chs7, active compounds read low 1.01 | locus YJL092W, strain hpr5, active compounds read low 1 | locus YJL095W, strain BCK1 (second series), active compounds read low 0.996 | [3] 0.993 | locus YJL115W, strain asf1, active compounds read low 0.996 | locus YJL129C, strain trk1, active compounds read low 1 | locus YJL154C, strain vps35, active compounds read low 0.994 | locus YJL164C, strain tpk1, active compounds read low 0.998 | locus YJL166W, strain qcr8, active compounds read low 1 | locus YJL187C, strain SWE1, active compounds read low 0.995 | [4] 0.989 | locus YKL160W, strain elf1, active compounds read low 0.994 | locus YKR026C, strain gcn3, active compounds read low 0.994 | locus YKR091W, strain srl3, active compounds read low 1 | locus YLL001W, strain dnm1, active compounds read low 1 | locus YLL026W, active compounds read low 0.998 | locus YLL041C, strain sdh2, active compounds read low 0.991 | locus YLR027C, strain aat2, active compounds read low 1 | [5] 0.976 | locus YLR221C, strain rsa3, active compounds read low 0.999 | locus YLR258W, strain gsy2, active compounds read low 0.982 | locus YLR262C, strain YPT6 (second series), active compounds read low 1.02 | locus YLR320W, strain mms22, active compounds read low 0.994 | locus YLR342W, strain FKS1, active compounds read low 1 | locus YLR357W, strain rsc2, active compounds read low 0.969 | locus YLR370C, strain arc18, active compounds read low 1.01 | locus YLR384C, strain iki3, active compounds read low 0.971 | locus YML120C, strain ndi1, active compounds read low 1 | locus YMR058W, strain fet3, active compounds read low 0.999 | locus YMR125W, strain sto1, active compounds read low 0.988 | locus YMR129W, active compounds read low 0.995 | locus YMR205C, strain PFK2, active compounds read low 0.998 | locus YMR231W, strain pep5, active compounds read low 1.01 | locus YNL071W, strain lat1, active compounds read low 1 | [6] 0.935 | locus YNL209W, strain ssb2, active compounds read low 1.01 | locus YNL248C, strain rpa49, active compounds read low 1 | locus YNL322C, strain KRE1 (second series), active compounds read low 0.981 | locus YNR049C, strain mso1, active compounds read low 0.985 | locus YOR001W, strain rrp6, active compounds read low 1.01 | locus YOR070C, strain gyp1, active compounds read low 0.997 | locus YOR080W, strain dia2, active compounds read low 1 | locus YOR083W, strain WHI5, active compounds read low 0.999 | locus YOR106W, strain vam3, active compounds read low 0.992 | [7] 1.03 | locus YOR265W, strain rbl2, active compounds read low 1.01 | locus YOR270C, strain vph1, active compounds read low 1.03 | locus YOR290C, strain snf2, active compounds read low 1.01 | locus YPL051W, strain arl3, active compounds read low 1 | locus YPL078C, strain atp4, active compounds read low 0.999 | locus YPL106C, strain sse1, active compounds read low 1.01 | locus YPL240C, strain hsp82, active compounds read low 0.998 | [8] 1.02

CCOC(=O)C1C(c2c(F)cccc2Cl)C(C(=O)OCC)C(O)(C(F)(F)F)NC1(O)C(F)(F)F (stereo unspecified)
inactive: locus YAR019C, strain CDC15, active compounds read low 0.984 | locus YBL105C, strain PKC1, active compounds read low 0.988 | locus YBR135W, strain CKS1, active compounds read low 0.994 | locus YBR136W, strain MEC1, active compounds read low 0.979 | locus YBR160W, strain CDC28, active compounds read low 0.993 | locus YDL017W, strain CDC7, active compounds read low 0.99 | locus YDL028C, strain MPS1, active compounds read low 0.993 | locus YDL101C, strain DUN1, active compounds read low 0.983 | locus YDL108W, strain KIN28, active compounds read low 0.994 | locus YDL132W, strain cdc53, active compounds read low 0.993 | locus YDL214C, strain PRR2, active compounds read low 0.986 | locus YDR052C, strain DBF4, active compounds read low 0.99 | locus YDR054C, strain cdc34, active compounds read low 0.985 | locus YDR226W, strain ADK1, active compounds read low 0.992 | locus YDR477W, strain SNF1, active compounds read low 0.998 | locus YER123W, strain YCK3, active compounds read low 0.966 | locus YER133W, strain GLC7, active compounds read low 0.988 | locus YFL009W, strain cdc4, active compounds read low 0.991 | locus YFL029C, strain CAK1, active compounds read low 0.981 | locus YFR003C, strain YPI1, active compounds read low 0.992 | locus YFR019W, strain FAB1, active compounds read low 0.942 | locus YFR028C, strain CDC14, active compounds read low 0.991 | locus YGR040W, strain KSS1, active compounds read low 0.994 | locus YGR052W, strain FMP48, active compounds read low 1.05 | locus YGR092W, strain DBF2, active compounds read low 1 | [1] 0.964 | [2] 0.971 | locus YHR082C, strain KSP1, active compounds read low 0.994 | locus YHR205W, strain SCH9, active compounds read low 0.965 | locus YIL147C, strain SLN1, active compounds read low 0.987 | [3] 0.982 | locus YJL128C, strain PBS2, active compounds read low 0.965 | locus YJL157C, strain FAR1, active compounds read low 0.994 | locus YJR016C, strain ILV3, active compounds read low 0.996 | locus YJR066W, strain TOR1 (second series), active compounds read low 0.951 | [4] 0.969 | locus YKL048C, strain ELM1, active compounds read low 0.988 | locus YKL067W, strain YNK1, active compounds read low 0.987 | locus YKL101W, strain HSL1, active compounds read low 0.989 | locus YKL193C, strain SDS22, active compounds read low 0.99 | locus YKL203C, strain TOR2, active compounds read low 1.06 | [5] 0.926 | locus YLR133W, strain CKI1, active compounds read low 0.985 | locus YLR403W, strain SFP1, active compounds read low 0.986 | locus YML070W, strain DAK1, active compounds read low 0.987 | locus YMR001C, strain CDC5, active compounds read low 0.99 | locus YMR205C, strain PFK2 (second series), active compounds read low 0.997 | locus YMR277W, strain FCP1, active compounds read low 0.991 | locus YNL006W, strain LST8, active compounds read low 0.996 | locus YNL020C, strain ARK1, active compounds read low 0.994 | locus YNL161W, strain CBK1, active compounds read low 0.991 | [6] 0.977 | locus YNL207W, strain RIO2, active compounds read low 0.992 | locus YNL222W, strain SSU72, active compounds read low 0.996 | locus YNL307C, strain MCK1 (second series), active compounds read low 0.986 | locus YOL078W, strain AVO1, active compounds read low 0.998 | locus YOL136C, strain PFK27, active compounds read low 0.979 | locus YOR061W, strain CKA2, active compounds read low 0.996 | locus YOR119C, strain RIO1, active compounds read low 1.03 | [7] 1 | locus YOR329C, strain SCD5, active compounds read low 0.986 | locus YPL031C, strain PHO85, active compounds read low 0.99 | locus YPL153C, strain RAD53, active compounds read low 0.992 | locus YPL204W, strain HRR25, active compounds read low 0.984 | locus YPL209C, strain IPL1, active compounds read low 0.988 | [8] 0.935 | locus YPR025C, strain CCL1, active compounds read low 0.986 | locus YPR106W, strain ISR1, active compounds read low 0.991 | locus YPR111W, strain DBF20, active compounds read low 0.984 | strain NNK1, active compounds read low 0.987 | strain TSCII, active compounds read low 0.995

CN1CC[C@@]2(C)c3cc(O)ccc3N(C)C12 (stereo partly specified)
inactive: locus YAL040C, strain CLN3, active compounds read low 0.971 | locus YCL061C, strain MRC1 (second series), active compounds read low 0.995 | locus YDR150W, strain NUM1, active compounds read low 0.977 | locus YDR363W, strain ESC2, active compounds read low 1.02 | locus YER002W, strain NOP16, active compounds read low 0.998 | locus YGR078C, strain PAC10, active compounds read low 0.982 | locus YGR229C, strain SMI1, active compounds read low 1.03 | locus YJR075W, strain HOC1, active compounds read low 1.01 | locus YMR263W, strain SAP30, active compounds read low 0.993 | locus YMR307W, strain GAS1, active compounds read low 1.02 | locus YNL153C, strain GIM3, active compounds read low 0.941 | locus YNL175C, strain NOP13, active compounds read low 0.989 | locus YNL197C, strain WHI3, active compounds read low 0.969 | locus YNL224C, strain SQS1, active compounds read low 1.02 | locus YOR083W, strain WHI5 (second series), active compounds read low 0.975 | locus YPL055C, strain LGE1, active compounds read low 0.985
